Measured values: the supplement of paper PMC6555819

system: VDR:RXRa (NR concentration 270 nM, RXRa partner concentration 90 nM); assay: PBM binding z-score (relative to random genomic background probes); higher = stronger binding; sequences stand for … in GC…GCGATTGACAGCGTAGAATGAAGG
Method: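 Protein-binding microarray (Agilent 4x180K custom design, double-stranded 60-nt probes: 5' GC cap, 34-nt variable region, 24-nt constant primer region; full probe sequence given). Purified or IVT nuclear receptor:RXRα heterodimers (3:1 NR:RXRα, mostly 270:90 nM) or homodimers were incubated for 1 h in PBS with 2% milk and no ligand, then detected with Alexa488 antibodies. Fluorescence from o1-orientation probes (~5 replicates averaged) was converted to z-scores against 500 random hg19 background probes. Variable regions are seed direct-repeat (DR0–DR5) sites, all their single-nucleotide variants and half-site ablations.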

Sequence	PBM binding z-score
ATCGCTAGGTAAAGTTCAGTGAAAGATCGATAGA	0.735
AAATGTAGGTTACATCCGGGTCATTCAGGCTATG	4.17
CCTATTAGTTGACCATAAGGGCGACCGAAGCTCG	0.426
TCATATAGGTAAAAGCTGAAAGTCGGTGTGGTAA	0.748
CCGACTGGGGCAAAGTTTACCATACTCAGTACGA	0.062
CCTTACGGGTCACGAGGTTATAGCTCGACGAGCG	5.07
ATCTCTAGGTAAAGATAGTTCCGTGAATGCAAAT	-0.0941
CTCGAAAGGTCGTGCTCAGGTGAGAATACCAAAC	3.39
ATAACAAGGTGATCGTGAGGTCGTTGATACTAAC	2.97
ACAACGAGGGCAATGAGTTGATAGCACGGGTGGC	5.13
CCTTACGGGTCACTCCTGGTTATAGCATCGGAGT	2.79
CCTGCTAGGTAATGGTCAGCTAATCTACAGTATG	-0.407
AGAACGAGGGCAATGAGCTGATAGCACGGGTGGC	-0.0572
CCGAGTAGGTTAGGGGGCATTCAGGCAACGGTGA	2.93
ACTGTTAGTTGAGACGAGGGCAACCGATAGGTTG	0.595
GCTATTAGTTTAAAGGGCAACCGAATGATTCTCG	0.65
CGACCAAGGTCAGAGAGGTCAGTGAATGCCGAGT	7.47
TCTTGTAGATCAGCAGGCTAAGAAAGCTGGCCAA	-0.106
GCAGACAGGTGAAACGCAGTTAACTCAGGGTGGC	-0.561
ATATGTAGGTTAGATGGGGTCATTCAGACTAGGC	6.54

Sequence	PBM binding z-score
CCTGCTAGGTCATGGTCACCTAATCTACAGTATG	2.03
CCTTACGGGTGACGAGGTTATAGCACGACGAGCG	0.935
TCTTGTAGATCAATAGGGGTTAAGAAAGTGCGCT	2.64
TCGAGTAGCTTAGGGGCATTCAGAATGGCGTCGA	-0.202
TTACCAAGGTGAAAGGTCTTTGATGCACGCCTTG	0.479
TCTCGGAGGACACGATAGGTCAGAGCTCGACATC	0.769
CGAACTAGGTCATTGACAGGAAAGTGAATAGTAA	1.73
CAAACTAGGTCACGGTCAAAGTCGGTTTGTGCCA	3.33
CGTCCAAGGTCAAAGGTCTGTGAAGAGATGACGG	4.54
CCGACTAGGGCAAGGTTACCATAACGCACAGCCA	0.178
AAACCAAGGTGATCGTGAGGTCGTTGATACTAAC	3.21
CCGCCTAGGTCAGGGCCAGTATAGGAGGAACGTT	0.294
ATCTCTAGGTAAGACACAGTTCAGTGAAGAACGC	1.14
ATCTCTAGGTAGCCAAGTTCAGTGAATGCCGAAC	2.24
CCTATTAGTTGACCATAAGTGCAACCGAAGCTCG	1.31
TCTAGTTGGTCAAAGGTCCCACACTCGAAATGCG	1.12
AGAACGAGGACACGCTGAGTTGATAGCAGAGTAG	0.161
GGAACGAGGGCATTCGAGTTGTTAGCATGGCGAT	2.82
ATACCAAGGTGATCGTGAGGACGTTGATACTAAC	0.664
CAACCTAGGTCAGGGCCAGTATAGGAGGAACGTT	0.746
